Consider twelve compounds from PubChem BioAssay (EPA / NIEHS).

SMILES strings stand for the structures. Where “and” joins values, the source holds several entries; their conditions need not be identical. Equal values may be shown once. Inconclusive results are not listed. A structure can be active in one record and inactive in another. Calls of active or inactive are those of the source. How the source made its calls: active means hit-call score of the fitted dose curve at least 0.9, where 1 is the maximum; inconclusive means response in the unintended direction; inactive means score below 0.9.

The AC50 is the concentration giving half of the maximal activity seen.

Sequence of human Thyroid hormone Receptor beta (TRb), THRB (gene 7068) (P10828 whole entry, looked up, the tested form may be a part): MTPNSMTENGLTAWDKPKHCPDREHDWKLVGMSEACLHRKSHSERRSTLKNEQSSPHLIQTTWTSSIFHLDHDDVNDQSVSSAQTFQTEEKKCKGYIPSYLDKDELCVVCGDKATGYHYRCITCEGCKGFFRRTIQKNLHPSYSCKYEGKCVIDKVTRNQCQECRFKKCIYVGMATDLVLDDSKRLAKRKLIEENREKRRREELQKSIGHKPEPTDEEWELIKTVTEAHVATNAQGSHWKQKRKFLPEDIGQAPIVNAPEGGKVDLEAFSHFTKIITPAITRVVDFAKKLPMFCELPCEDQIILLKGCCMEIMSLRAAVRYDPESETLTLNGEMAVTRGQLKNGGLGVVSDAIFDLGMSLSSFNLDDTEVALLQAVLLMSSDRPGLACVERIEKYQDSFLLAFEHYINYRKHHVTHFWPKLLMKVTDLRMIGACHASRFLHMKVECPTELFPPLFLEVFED
Sequence of GAL4 Transcription Factor (Internal Marker), GAL4 (gene 855828) (P04386 whole entry, looked up, the tested form may be a part): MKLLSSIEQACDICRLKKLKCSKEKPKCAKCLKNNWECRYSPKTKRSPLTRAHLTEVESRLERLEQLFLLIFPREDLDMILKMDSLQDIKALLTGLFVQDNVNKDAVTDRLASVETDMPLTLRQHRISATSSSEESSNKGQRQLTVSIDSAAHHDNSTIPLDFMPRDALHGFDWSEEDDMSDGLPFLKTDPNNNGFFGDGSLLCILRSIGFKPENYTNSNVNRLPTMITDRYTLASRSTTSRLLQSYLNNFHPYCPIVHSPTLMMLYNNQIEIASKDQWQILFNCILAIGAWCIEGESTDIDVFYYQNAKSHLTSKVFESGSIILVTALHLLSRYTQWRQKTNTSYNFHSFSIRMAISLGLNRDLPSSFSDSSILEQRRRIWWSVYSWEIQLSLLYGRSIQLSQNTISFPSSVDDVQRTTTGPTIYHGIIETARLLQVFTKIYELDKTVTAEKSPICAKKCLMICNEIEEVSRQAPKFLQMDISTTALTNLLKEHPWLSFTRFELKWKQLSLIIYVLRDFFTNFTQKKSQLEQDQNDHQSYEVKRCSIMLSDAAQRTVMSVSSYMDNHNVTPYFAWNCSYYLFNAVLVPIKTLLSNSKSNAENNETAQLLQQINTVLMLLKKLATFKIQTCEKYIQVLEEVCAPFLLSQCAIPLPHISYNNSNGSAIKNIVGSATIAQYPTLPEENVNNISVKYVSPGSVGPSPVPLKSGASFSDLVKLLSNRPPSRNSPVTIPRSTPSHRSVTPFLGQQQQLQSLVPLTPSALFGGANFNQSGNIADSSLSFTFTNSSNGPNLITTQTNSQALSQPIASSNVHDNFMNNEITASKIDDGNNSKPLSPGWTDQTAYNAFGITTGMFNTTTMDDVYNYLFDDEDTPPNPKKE
Sequence of Estrogen receptor beta (Homo sapiens) (Q92731 whole entry, looked up, the tested form may be a part): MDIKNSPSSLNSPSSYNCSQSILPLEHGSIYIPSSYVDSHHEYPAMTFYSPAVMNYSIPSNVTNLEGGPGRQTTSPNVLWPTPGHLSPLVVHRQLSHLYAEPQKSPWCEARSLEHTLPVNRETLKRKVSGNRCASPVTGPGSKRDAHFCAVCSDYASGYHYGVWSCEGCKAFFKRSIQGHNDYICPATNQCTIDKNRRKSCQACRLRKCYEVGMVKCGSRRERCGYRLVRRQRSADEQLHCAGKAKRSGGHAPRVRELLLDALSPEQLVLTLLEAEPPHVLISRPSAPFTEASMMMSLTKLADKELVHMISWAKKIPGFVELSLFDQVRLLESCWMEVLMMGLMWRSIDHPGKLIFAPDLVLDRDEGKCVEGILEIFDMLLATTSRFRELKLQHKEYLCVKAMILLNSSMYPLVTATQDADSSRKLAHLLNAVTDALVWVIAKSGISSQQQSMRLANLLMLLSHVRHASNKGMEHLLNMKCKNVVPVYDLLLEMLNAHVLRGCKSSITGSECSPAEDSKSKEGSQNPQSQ
Sequence of zebrafish Thyroid Hormone Receptor beta (TRb), thrb (gene 30607) (Q9PVE4 whole entry, looked up, the tested form may be a part): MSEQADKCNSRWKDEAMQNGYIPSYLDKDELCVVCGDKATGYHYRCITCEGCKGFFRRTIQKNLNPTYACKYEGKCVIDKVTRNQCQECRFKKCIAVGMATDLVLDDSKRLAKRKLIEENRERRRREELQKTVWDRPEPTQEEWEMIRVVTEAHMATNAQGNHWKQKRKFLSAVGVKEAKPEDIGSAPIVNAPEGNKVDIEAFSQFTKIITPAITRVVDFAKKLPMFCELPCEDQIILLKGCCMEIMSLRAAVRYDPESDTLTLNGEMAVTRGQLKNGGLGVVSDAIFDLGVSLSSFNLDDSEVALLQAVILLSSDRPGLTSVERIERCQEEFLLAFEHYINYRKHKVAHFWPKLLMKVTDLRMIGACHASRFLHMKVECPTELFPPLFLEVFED

The first assay has as its target human Thyroid hormone Receptor beta (TRb), THRB (gene 7068) (UniProt P10828). Description: ATG_hTRb_XSP1: Attagene TRANS-FACTORIAL Multi-Species (XSP1) HepG2 Assay for human Thyroid hormone Receptor beta (TRb) (AID 2283808). The gist of the method:
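HepG2 cells transiently transfected with reporter units driving GAL4-UAS reporters for chimeric NR-Gal4 proteins; 24 h chemical exposure with 3 nM 6-alpha-fluorotestosterone present. Reporter mRNA quantified by RT-PCR and capillary electrophoresis, gain of signal versus DMSO.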
With `C[C@]12CCC(=O)C=C1CC[C@@H]1[C@@H]2CC[C@]2(C)C(=O)CC[C@@H]12`, the compound was called inactive.
For the compound `Oc1ccc(C(c2ccc(O)cc2)(C(F)(F)F)C(F)(F)F)cc1`, the AC50 is 62.3 µM (active) and the compound was called inactive.
As to `C[C@]12CCC(=O)C=C1CC[C@@H]1[C@@H]2CC[C@@]2(C)[C@H]1CC[C@]2(C)O`, the compound was called inactive.
For the compound `CC(C)(O)C(=O)Nc1ccc([N+](=O)[O-])c(C(F)(F)F)c1`, the half-maximal activity concentration (AC50) is 18.2 µM (active).
Consider `CC(C)(c1ccccc1)c1ccc(O)cc1`, for which the compound was called inactive.
Still for that read-out and setting: to `Clc1ccc(C(c2ccccc2Cl)C(Cl)(Cl)Cl)cc1` (stereo not given) belongs “inactive”; to `ClC(Cl)=C(c1ccc(Cl)cc1)c1ccc(Cl)cc1`, “inactive”.

A further assay concerns the target zebrafish Thyroid Hormone Receptor beta (TRb), thrb (gene 30607) (UniProt Q9PVE4). Description: ATG_zfTRb_XSP1: Attagene TRANS-FACTORIAL Multi-Species (XSP1) HepG2 Assay for zebrafish Thyroid Hormone Receptor beta (TRb) (AID 2283809). The gist of the method: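 HepG2 cells transiently transfected with multiplexed GAL4-UAS reporter units expressing chimeric zebrafish TRb–Gal4. Dosed 24 h with 3 nM 6-alpha-fluorotestosterone present; reporter mRNA measured by RT-PCR, HpaI digestion and capillary electrophoresis; gain of signal versus DMSO.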
For the compound `C[C@]12CCC(=O)C=C1CC[C@@H]1[C@@H]2CC[C@]2(C)C(=O)CC[C@@H]12`, the result was inactive.
Consider `Oc1ccc(C(c2ccc(O)cc2)(C(F)(F)F)C(F)(F)F)cc1`, for which the compound was classed as inactive.
Consider `C[C@]12CCC(=O)C=C1CC[C@@H]1[C@@H]2CC[C@@]2(C)[C@H]1CC[C@]2(C)O`, for which the outcome was inactive.
Turning to `CC(C)(O)C(=O)Nc1ccc([N+](=O)[O-])c(C(F)(F)F)c1`, the AC50 was 50 µM (active).
As to `CC(C)(c1ccccc1)c1ccc(O)cc1`, the outcome was inactive.
Regarding `Clc1ccc(C(c2ccccc2Cl)C(Cl)(Cl)Cl)cc1` (stereo not given), the compound was called inactive.
Same read-out and setting: the entry for `ClC(Cl)=C(c1ccc(Cl)cc1)c1ccc(Cl)cc1` is “inactive”.

Test system in a further assay: not listed separately
Description: ATG_XTT_Cytotoxicity_XSP1: Cytotoxicity Assessment in the Attagene TRANS-FACTORIAL Multi-Species (XSP1) HepG2 Assay (AID 2283810). The gist of the method:
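XTT viability readout taken at 24 hours post-dosing in HepG2 liver cells co-treated with 3 nM 6-alpha-fluorotestosterone. Signal loss relative to DMSO controls reflects cytotoxicity.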
Consider `C[C@]12CCC(=O)C=C1CC[C@@H]1[C@@H]2CC[C@]2(C)C(=O)CC[C@@H]12`, for which the outcome was inactive.
On to `Oc1ccc(C(c2ccc(O)cc2)(C(F)(F)F)C(F)(F)F)cc1`, for which the concentration at half-maximal activity (AC50) was 81.2 µM (active).
For the compound `C[C@]12CCC(=O)C=C1CC[C@@H]1[C@@H]2CC[C@@]2(C)[C@H]1CC[C@]2(C)O`, the call was inactive.
Same read-out and setting: the entry for `CC(C)(O)C(=O)Nc1ccc([N+](=O)[O-])c(C(F)(F)F)c1` is “inactive”; for `CC(C)(c1ccccc1)c1ccc(O)cc1` it is “inactive”; for `Clc1ccc(C(c2ccccc2Cl)C(Cl)(Cl)Cl)cc1` (stereo not given) it is “inactive”.
On to `ClC(Cl)=C(c1ccc(Cl)cc1)c1ccc(Cl)cc1`, for which the outcome was inactive.

Test system in another assay: not listed separately
Description: ATG_M_06_XSP2: Attagene TRANS-FACTORIAL Multi-Species (XSP2) HepG2 Assay for M06 Transcription Factor (Internal Marker) (AID 2283811).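 Further: hits are increases in signal above the DMSO baseline.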 How it is done:
ATG_XSP2_multi-species_TRANS is a cell-based, multiplexed assay created by modifying the existing Attagene TRANS-FACTORIAL system to include a panel of nuclear receptors from some or all the following species: human (Homo sapiens), mouse (Mus musculus), frog (Xenopus laevis), zebrafish (Danio rerio), chicken (Gallus gallus), and turtle (Chrysemys picta). The ECOTOX-FACTORIAL format uses HepG2, a human liver cell line, with measurements taken at 24 hours after chemical dosing in a 24-well plate. Xsp2 included 3 nM 6-alpha-fluorotestosterone and 1.5 nM norgestrel to stimulate the androgen receptor.ATG_M_06_XSP2 is one of 29 assay components measured or calculated from the ATG_XSP2_multi-species_TRANS assay. It is designed to make measurements of mRNA induction, a form of inducible reporter, as detected with fluorescence intensity signals by Reverse transcription polymerase chain reaction (RT-PCR) and Capillary electrophoresis technology.This assay endpoint, ATG_M_06_XSP2, was analyzed in the positive analysis fitting direction relative to DMSO as the negative control and baseline of activity. Using a type of inducible reporter, measures of mRNA for gain-of-signal activity can be used to understand the background control at the transcription factor-level as they relate to the gene. Furthermore, this assay endpoint can be referred to as a secondary readout, because this assay has produced multiple assay endpoints where this one serves a background control function. To generalize the intended target to other relatable targets, this assay endpoint is annotated to the background measurement intended target family, where the subfamily is internal marker.
Human liver HepG2 cells are transiently transfected with multiple reporter transcription units (MRTUs) in 6-well plates using FuGene 6 reagent (Roche; 3 ml FuGene/1 mg DNA). The MRTU constructs are regulated by a cis-regulating element (promoter). […] A major difference between the CIS and TRANS system is that in CIS activities of endogenous TFs are measured, whereas the TRANS assay evaluates changes in activities of exogenous, chimeric NR-Gal4 proteins. […] At the end of 24 hour incubation, total RNA was isolated using TriZol reagent (Invitrogen). The isolated RNA is then reverse-transcribed using oligo(dT) primer and Mo-MLV reverse transcriptase (Invitrogen) with DNAse I (Ambion) treatment for 30 min. The one-tenth of the produced cDNA was amplified by PCR using Taq DNA polymerase (Invitrogen) and two reporter sequence-specific primers. The PCR products were fluorescently labeled by primer extension with 6-arboxyfluorescein (6-FAM) 5'-labeled reporter sequence-specific primer (2 min at 95 C, 20 s at 68 C and 10 min at 72 C) and these products were digested with 5U of HpaI (New England Biolabs) for 2h at 37 C. The fragments were purified using Qiaquick PCR columns (Qiagen), analyzed on an ABI 3130xL genetic analyzer (Applied Biosystems) with peak positions identified by using a set of X-rhodamine (ROX)-labeled MapMarker1000 molecular weight standards (BioVentures). The raw capillary electrophoresis data was processed using Attagraph software (Attagene).
`CCOC(=O)C(O)(c1ccc(Cl)cc1)c1ccc(Cl)cc1`: the result was inactive.
On the same count and under the same terms, the entry for `CCC(=O)O[C@H]1CC[C@H]2[C@@H]3CCC4=CC(=O)CC[C@]4(C)[C@H]3CC[C@]12C` is “inactive”; for `C[C@]12CCC(=O)C=C1CC[C@@H]1[C@@H]2CC[C@]2(C)C(=O)CC[C@@H]12` it is “inactive”; for `C[C@]12CCC(=O)C=C1CC[C@@H]1[C@@H]2CC[C@@]2(C)[C@H]1CC[C@]2(C)O` it is “inactive”.
Same read-out and setting: to `CC(C)(O)C(=O)Nc1ccc([N+](=O)[O-])c(C(F)(F)F)c1` belongs “inactive”; to `CC(C)(c1ccccc1)c1ccc(O)cc1`, “inactive”.
With `Clc1ccc(C(c2ccccc2Cl)C(Cl)(Cl)Cl)cc1` (stereo not given), the compound was classed as inactive.
With `CC(c1ccc(O)cc1)(c1ccc(O)cc1)c1ccc(O)cc1`, the outcome was inactive.

A further assay relates to turtle Estrogen Receptor (ERa), gene 101933533. Description: ATG_trERa_XSP2: Attagene TRANS-FACTORIAL Multi-Species (XSP2) HepG2 Assay for turtle Estrogen Receptor (ERa) (AID 2283812).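 Further: human HepG2 liver cells transiently expressing turtle ERa-Gal4 chimeric receptor; actives raise reporter signal above DMSO so AC50 reflects agonist activity.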 In outline: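 HepG2 cells transiently transfected with GAL4-UAS reporter units expressing turtle ERa-Gal4 chimera. Reporter mRNA measured after 24 h dosing by RT-PCR, fluorescent labelling and capillary electrophoresis; gain of signal fitted versus DMSO.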
Consider `CCOC(=O)C(O)(c1ccc(Cl)cc1)c1ccc(Cl)cc1`, for which the AC50 is 6.68 µM (active) and the result was inactive.
Consider `CCC(=O)O[C@H]1CC[C@H]2[C@@H]3CCC4=CC(=O)CC[C@]4(C)[C@H]3CC[C@]12C`, for which the AC50 is 17.3 nM (active) and 5.27 nM (active).
As for `C[C@]12CCC(=O)C=C1CC[C@@H]1[C@@H]2CC[C@]2(C)C(=O)CC[C@@H]12`, the AC50 was 12.9 nM (active) and 12 nM (active).
Same read-out and setting: to `c1cc2ccc3cccc4ccc(c1)c2c34` belongs 167 µM (active) and 27.8 µM (active).
In the case of `Oc1ccc(C(c2ccc(O)cc2)(C(F)(F)F)C(F)(F)F)cc1`, the AC50 is 0.226 µM (active).
Take `C[C@]12CCC(=O)C=C1CC[C@@H]1[C@@H]2CC[C@@]2(C)[C@H]1CC[C@]2(C)O`: the AC50 was 0.0021 µM (active).
As to `CC(C)(O)C(=O)Nc1ccc([N+](=O)[O-])c(C(F)(F)F)c1`, the result was inactive.
On to `CC(C)(c1ccccc1)c1ccc(O)cc1`, for which the half-maximal activity concentration (AC50) is 0.516 µM (active).
For the compound `Clc1ccc(C(c2ccccc2Cl)C(Cl)(Cl)Cl)cc1` (stereo not given), the AC50 was 1.14 µM (active).
For `Cc1cc(-c2ccc(N)c(C)c2)ccc1N`, the half-maximal activity concentration (AC50) is 6.32 µM (active) and 13.2 µM (active).
Regarding `CC(c1ccc(O)cc1)(c1ccc(O)cc1)c1ccc(O)cc1`, the result was inactive.
In the case of `ClC(Cl)=C(c1ccc(Cl)cc1)c1ccc(Cl)cc1`, the AC50 was 10 µM (active).

In the next assay the target is Estrogen receptor beta (Homo sapiens) (UniProt Q92731). Description: ATG_hERb_XSP2: Attagene TRANS-FACTORIAL Multi-Species (XSP2) HepG2 Assay for human Estrogen Receptor (ERb) (AID 2283813).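 Further: actives raise reporter mRNA above DMSO so AC50 reflects agonist induction.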 In outline:
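HepG2 cells transiently transfected with GAL4-UAS reporter units and chimeric human ERb-Gal4, 24 h exposure. Reporter mRNA quantified by RT-PCR with FAM labelling, HpaI digestion and capillary electrophoresis; gain of signal versus DMSO.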
In the case of `CCOC(=O)C(O)(c1ccc(Cl)cc1)c1ccc(Cl)cc1`, the compound was called inactive.
Turning to `CCC(=O)O[C@H]1CC[C@H]2[C@@H]3CCC4=CC(=O)CC[C@]4(C)[C@H]3CC[C@]12C`, the outcome was inactive.
For the compound `C[C@]12CCC(=O)C=C1CC[C@@H]1[C@@H]2CC[C@]2(C)C(=O)CC[C@@H]12`, the half-maximal activity concentration (AC50) is 0.0192 µM (active) and the outcome was inactive.
`Oc1ccc(C(c2ccc(O)cc2)(C(F)(F)F)C(F)(F)F)cc1`: the outcome was inactive.
With `CC(C)(O)C(=O)Nc1ccc([N+](=O)[O-])c(C(F)(F)F)c1`, the call was inactive.
For the compound `CC(C)(c1ccccc1)c1ccc(O)cc1`, the AC50 is 0.531 µM (active).
Turning to `Clc1ccc(C(c2ccccc2Cl)C(Cl)(Cl)Cl)cc1` (stereo not given), the compound was classed as inactive.

Another assay addresses GAL4 Transcription Factor (Internal Marker), GAL4 (gene 855828) (UniProt P04386). The assay is described as follows: ATG_GAL4_XSP2: Attagene TRANS-FACTORIAL Multi-Species (XSP2) HepG2 Assay for GAL4 Transcription Factor (Internal Marker) (AID 2283814).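 Further: GAL4 reporter mRNA background control in MRTU transfected cells not a receptor target.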 The gist of the method: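 HepG2 cells transiently transfected with GAL4-UAS reporter units, stimulated with 3 nM 6-alpha-fluorotestosterone plus 1.5 nM norgestrel, dosed 24 h. Reporter mRNA by RT-PCR/capillary electrophoresis; gain-of-signal fit versus DMSO, background control.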
Regarding `c1cc2ccc3cccc4ccc(c1)c2c34`, the outcome was inactive.
Take `Oc1ccc(C(c2ccc(O)cc2)(C(F)(F)F)C(F)(F)F)cc1`: the call was inactive.
Same read-out and setting: the entry for `CC(C)(O)C(=O)Nc1ccc([N+](=O)[O-])c(C(F)(F)F)c1` is “inactive”; for `Cc1cc(-c2ccc(N)c(C)c2)ccc1N` it is “inactive”.
